Experimental data: PubChem BioAssay AID1159580 (chemical genetic matrix, 2015)
“And” between values parts separate entries of the source, which are not always exact repeats. Equal entries are not always repeated. About 2,000 (36%) of roughly 5,500 compounds were called active. Roughly 18% stayed inconclusive and do not appear here. Rule as the data show it: active = normalized growth mostly below about 0.91 (no sharp cut-off); inconclusive = no clear call, values can overlap the other calls; inactive = mostly above about 0.92. This is one part of the list.

Test: chemical genetic growth profiling, strain panel (AID 1159580);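 also: tested at 20 µM; growth read once vehicle control cultures reached saturation at 30 °C; 1 = growth at the plate median or of vehicle wells; lower values mean less growth of the strain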
Conditions: growth OD

Measured: normalized growth

CC(N=C(NC#N)Nc1ccncc1)C(C)(C)C (stereo not drawn)
inactive: S. cerevisiae deletion strains, locus YJR043C, strain POL32, stronger effect = lower value 1.02 | S. cerevisiae deletion strains, locus YJR075W, strain HOC1, stronger effect = lower value 1.03 | S. cerevisiae deletion strains, locus YKL009W, strain mrt4, stronger effect = lower value 1.04 | S. cerevisiae deletion strains, locus YKL068W, stronger effect = lower value 1.01 | S. cerevisiae deletion strains, locus YKL085W, strain MDH1 (second series), stronger effect = lower value 1.01 | S. cerevisiae deletion strains, locus YKL085W, strain MDH1, stronger effect = lower value 1.01 | S. cerevisiae deletion strains, locus YKL160W, strain elf1, stronger effect = lower value 0.97 | S. cerevisiae deletion strains, locus YKL190W, strain CNB1, stronger effect = lower value 1.01 | S. cerevisiae deletion strains, locus YKR001C, strain vps1, stronger effect = lower value 1.02 | S. cerevisiae deletion strains, locus YKR026C, strain gcn3, stronger effect = lower value 0.978 | S. cerevisiae deletion strains, locus YKR091W, strain srl3, stronger effect = lower value 0.993 | S. cerevisiae deletion strains, locus YLL001W, strain dnm1, stronger effect = lower value 0.956 | S. cerevisiae deletion strains, locus YLL026W, stronger effect = lower value 0.968 | S. cerevisiae deletion strains, locus YLL041C, strain sdh2, stronger effect = lower value 0.982 | S. cerevisiae deletion strains, locus YLR027C, strain aat2, stronger effect = lower value 0.967 | S. cerevisiae deletion strains, locus YLR039C, strain RIC1, stronger effect = lower value 1.02 | S. cerevisiae deletion strains, locus YLR058C, strain SHM2, stronger effect = lower value 1.01 | S. cerevisiae deletion strains, locus YLR102C, strain apc9, stronger effect = lower value 1.02 | S. cerevisiae deletion strains, locus YLR221C, strain rsa3, stronger effect = lower value 1.02 | S. cerevisiae deletion strains, locus YLR258W, strain gsy2, stronger effect = lower value 1.01 | S. cerevisiae deletion strains, locus YLR262C, strain YPT6 (second series), stronger effect = lower value 0.947 | S. cerevisiae deletion strains, locus YLR262C, strain YPT6, stronger effect = lower value 1.04 | S. cerevisiae deletion strains, locus YLR268W, strain sec22, stronger effect = lower value 1.06 | S. cerevisiae deletion strains, locus YLR320W, strain mms22, stronger effect = lower value 1.02 | S. cerevisiae deletion strains, locus YLR330W, strain CHS5, stronger effect = lower value 1.01 | S. cerevisiae deletion strains, locus YLR342W, strain FKS1 (second series), stronger effect = lower value 0.984 | S. cerevisiae deletion strains, locus YLR342W, strain FKS1, stronger effect = lower value 0.945 | S. cerevisiae deletion strains, locus YLR357W, strain rsc2, stronger effect = lower value 0.957 | S. cerevisiae deletion strains, locus YLR370C, strain arc18, stronger effect = lower value 0.972 | S. cerevisiae deletion strains, locus YLR371W, strain rom2, stronger effect = lower value 1.04 | S. cerevisiae deletion strains, locus YLR384C, strain iki3, stronger effect = lower value 0.968 | S. cerevisiae deletion strains, locus YLR418C, strain cdc73, stronger effect = lower value 1.04 | S. cerevisiae deletion strains, locus YML016C, strain PPZ1, stronger effect = lower value 1 | S. cerevisiae deletion strains, locus YML032C, strain rad52, stronger effect = lower value 1.03 | S. cerevisiae deletion strains, locus YML120C, strain ndi1, stronger effect = lower value 0.964 | S. cerevisiae deletion strains, locus YML124C, strain tub3, stronger effect = lower value 1.01 | S. cerevisiae deletion strains, locus YMR058W, strain fet3, stronger effect = lower value 0.978 | S. cerevisiae deletion strains, locus YMR078C, strain ctf18, stronger effect = lower value 1.02 | S. cerevisiae deletion strains, locus YMR125W, strain sto1, stronger effect = lower value 0.984 | S. cerevisiae deletion strains, locus YMR129W, stronger effect = lower value 0.981 | S. cerevisiae deletion strains, locus YMR205C, strain PFK2, stronger effect = lower value 0.984 | S. cerevisiae deletion strains, locus YMR223W, strain ubp8, stronger effect = lower value 0.994 | S. cerevisiae deletion strains, locus YMR231W, strain pep5, stronger effect = lower value 1 | S. cerevisiae deletion strains, locus YMR263W, strain SAP30, stronger effect = lower value 1.04 | S. cerevisiae deletion strains, locus YMR307W, strain GAS1, stronger effect = lower value 0.992 and 1.03 | S. cerevisiae deletion strains, locus YNL067W, strain RPL9B, stronger effect = lower value 1.04 | S. cerevisiae deletion strains, locus YNL071W, strain lat1, stronger effect = lower value 0.988 | S. cerevisiae deletion strains, locus YNL128W, strain TEP1, stronger effect = lower value 1.02 | S. cerevisiae deletion strains, locus YNL153C, strain GIM3, stronger effect = lower value 1.02 | S. cerevisiae deletion strains, locus YNL175C, strain NOP13, stronger effect = lower value 1 | S. cerevisiae deletion strains, locus YNL197C, strain WHI3, stronger effect = lower value 0.977 | S. cerevisiae deletion strains, locus YNL209W, strain ssb2, stronger effect = lower value 0.993 | S. cerevisiae deletion strains, locus YNL224C, strain SQS1, stronger effect = lower value 0.992 | S. cerevisiae deletion strains, locus YNL233W, strain BNI4, stronger effect = lower value 1.02 | S. cerevisiae deletion strains, locus YNL248C, strain rpa49, stronger effect = lower value 1.02 | S. cerevisiae deletion strains, locus YNL250W, strain rad50, stronger effect = lower value 1.01 | S. cerevisiae deletion strains, locus YNL271C, strain bni1, stronger effect = lower value 1.02 | S. cerevisiae deletion strains, locus YNL298W, strain CLA4, stronger effect = lower value 1.02 | S. cerevisiae deletion strains, locus YNL307C, strain MCK1, stronger effect = lower value 1.02 | S. cerevisiae deletion strains, locus YNL322C, strain KRE1 (second series), stronger effect = lower value 0.982 | S. cerevisiae deletion strains, locus YNL322C, strain KRE1, stronger effect = lower value 1.02 and 1 | S. cerevisiae deletion strains, locus YNR049C, strain mso1, stronger effect = lower value 0.986 | S. cerevisiae deletion strains, locus YNR052C, strain pop2, stronger effect = lower value 1.01 | S. cerevisiae deletion strains, locus YOL006C, strain TOP1, stronger effect = lower value 1.08 | S. cerevisiae deletion strains, locus YOL012C, strain htz1 1.52 | S. cerevisiae deletion strains, locus YOL147C, strain pex11, stronger effect = lower value 1.01 | S. cerevisiae deletion strains, locus YOR001W, strain rrp6, stronger effect = lower value 0.957 | S. cerevisiae deletion strains, locus YOR061W, strain CKA2, stronger effect = lower value 0.999 | S. cerevisiae deletion strains, locus YOR069W, strain VPS5, stronger effect = lower value 1.01 | S. cerevisiae deletion strains, locus YOR070C, strain gyp1, stronger effect = lower value 0.996 | S. cerevisiae deletion strains, locus YOR080W, strain dia2, stronger effect = lower value 0.963 | S. cerevisiae deletion strains, locus YOR083W, strain WHI5 (second series), stronger effect = lower value 0.984 | S. cerevisiae deletion strains, locus YOR083W, strain WHI5, stronger effect = lower value 0.956 | S. cerevisiae deletion strains, locus YOR106W, strain vam3, stronger effect = lower value 0.964 | S. cerevisiae deletion strains, locus YOR136W, strain idh2, stronger effect = lower value 1.01 | S. cerevisiae deletion strains, locus YOR144C, strain elg1, stronger effect = lower value 1.02 | S. cerevisiae deletion strains, locus YOR184W, strain ser1, stronger effect = lower value 1.03 | S. cerevisiae deletion strains, locus YOR265W, strain rbl2, stronger effect = lower value 0.98 | S. cerevisiae deletion strains, locus YOR270C, strain vph1, stronger effect = lower value 0.997 | S. cerevisiae deletion strains, locus YOR290C, strain snf2, stronger effect = lower value 1.01 | S. cerevisiae deletion strains, locus YOR316C, strain cot1, stronger effect = lower value 1.02 | S. cerevisiae deletion strains, locus YPL051W, strain arl3, stronger effect = lower value 0.985 | S. cerevisiae deletion strains, locus YPL055C, strain LGE1, stronger effect = lower value 1.03 | S. cerevisiae deletion strains, locus YPL078C, strain atp4, stronger effect = lower value 0.919 | S. cerevisiae deletion strains, locus YPL106C, strain sse1, stronger effect = lower value 0.945 | S. cerevisiae deletion strains, locus YPL240C, strain hsp82, stronger effect = lower value 0.972 | S. cerevisiae deletion strains, locus YPL241C, strain CIN2, stronger effect = lower value 1 | S. cerevisiae deletion strains, locus YPR119W, strain clb2, stronger effect = lower value 1.02 | S. cerevisiae deletion strains, locus YPR141C, strain kar3, stronger effect = lower value 1.01 | S. cerevisiae deletion strains, locus YPR163C, strain tif3, stronger effect = lower value 1.03 | S. cerevisiae deletion strains, locus YPR167C, strain met16, stronger effect = lower value 1.02 | S. cerevisiae deletion strains, strain wtn01, stronger effect = lower value 1.05 | S. cerevisiae strains, strain wild type, stronger effect = lower value 1.01
